We go through 18 molecules from PubChem BioAssay (EPA / NIEHS).

Molecules are shown by their SMILES. Values joined by “and” are separate entries in the source; they are usually repeats but may differ in a detail not shown here. Equal entries are not always repeated. Where a structure was tested more than once in an assay, its records may differ in their call. Active and inactive are the calls of the source. Rule for the calls: active = hit-call score of the fitted dose curve at least 0.9, where 1 is the maximum; inactive = score below 0.9.

Read-out in experiment [1]: Monokine induced gamma interferon (MIG), CXCL9 (gene 4283)
The experiment can be described thus: BSK_hDFCGF_MIG: BioMAP Diversity Plus: hDFCGF Assay for Monokine induced gamma interferon (MIG) Biomarker Activity (AID 2283063). Conditions: primary human foreskin fibroblasts; actives raise or lower the signal. The gist of the method:
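Endpoint derived by bidirectional fitting relative to DMSO; MIG quantified via ELISA in primary human foreskin fibroblasts harvested 24 h after dosing.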

Read-out in experiment [2]: Matrix Metallopeptidase 1 (MMP1), MMP1 (gene 4312)
The experiment can be described thus: BSK_hDFCGF_MMP1: BioMAP Diversity Plus: hDFCGF Assay for Matrix Metallopeptidase 1 (MMP1) Biomarker Activity (AID 2283064). Conditions: primary human foreskin fibroblasts; actives raise or lower the signal. The method in brief: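 hDFCGF primary fibroblasts (human foreskin); chemical added; 24 h; MMP1 by ELISA; bidirectional fit vs DMSO.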

Read-out in experiment [3]: Vascular cell adhesion molecule 1 (VCAM1), VCAM1 (gene 7412)
Nature of the experiment: BSK_hDFCGF_VCAM1: BioMAP Diversity Plus: hDFCGF Assay for Vascular cell adhesion molecule 1 (VCAM1) Biomarker Activity (AID 2283065).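 For AC50: VCAM-1 protein level quantified by ELISA after 24 h chemical exposure.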 Conditions: primary human foreskin fibroblasts; actives raise or lower the signal. The gist of the method:
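Measured after 24 h chemical treatment of primary human skin fibroblasts, VCAM-1 was detected by ELISA and concentration-response analysed in both directions versus DMSO vehicle.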

Read-out in experiment [4]: Plasminogen activator inhibitor-1 (PAI1), SERPINE1 (gene 5054)
Nature of the experiment: BSK_hDFCGF_PAI1: BioMAP Diversity Plus: hDFCGF Assay for Plasminogen activator inhibitor-1 (PAI1) Biomarker Activity (AID 2283066). To be noted: primary human foreskin fibroblasts; actives raise or lower the signal. The method in brief: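 Primary dermal fibroblasts (human foreskin), hDFCGF system; compound 24 h; PAI-1 by ELISA; bidirectional fit vs DMSO control.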

Read-out in experiment [5]: Intercellular Adhesion Molecule 1 (ICAM1), ICAM1 (gene 3383)
Nature of the experiment: BSK_KF3CT_ICAM1: BioMAP Diversity Plus: KF3CT Assay for Intercellular Adhesion Molecule 1 (ICAM1) Biomarker Activity (AID 2283067). To be noted: primary human keratinocytes with fibroblasts; actives raise or lower the signal. The method in brief:
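Bidirectional curve fitting against a DMSO baseline was applied to ICAM-1 ELISA signal from primary human skin co-cultures harvested 24 h after treatment, with SRB staining of parallel wells for overt cytotoxicity.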

Read-out in experiment [6]: Interferon-gamma inducible Protein 10 (IP10), CXCL10 (gene 3627)
Nature of the experiment: BSK_KF3CT_IP10: BioMAP Diversity Plus: KF3CT Assay for Interferon-gamma inducible Protein 10 (IP10) Biomarker Activity (AID 2283068). To be noted: primary human keratinocytes with fibroblasts; actives raise or lower the signal. The gist of the method: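 KF3CT co-culture (keratinocytes + foreskin fibroblasts), 24 h compound, IP-10 by ELISA; bidirectional fit vs DMSO baseline.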

A short description of experiment [7]: BSK_KF3CT_SRB: Viability Assessment in the BioMAP Diversity Plus: KF3CT Assay (AID 2283069).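 Note: total protein by sulforhodamine B staining as a cytotoxicity measure; read 24 h after compound addition; fitted for both signal gain and loss against DMSO baseline.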 Conditions: primary human keratinocytes with fibroblasts. The method in brief: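 Keratinocytes co-cultured with foreskin fibroblasts (human primary); chemical added, 24 h; fix 10% TCA, stain 0.1% SRB, A560. Bidirectional fit vs DMSO.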
Read-out in experiment [8]: Interleukin-1 alpha (IL1a), IL1A (gene 3552)
Nature of the experiment: BSK_KF3CT_IL1a: BioMAP Diversity Plus: KF3CT Assay for Interleukin-1 alpha (IL1a) Biomarker Activity (AID 2283070). To be noted: primary human keratinocytes with fibroblasts; actives raise or lower the signal. The gist of the method:
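Chemicals were dosed onto co-cultured human keratinocytes and foreskin fibroblasts, IL-1a was quantified by ELISA at 24 h, and activity was fitted in both directions relative to DMSO controls.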

Read-out in experiment [9]: TIMP metallopeptidase inhibitor 2 (TIMP2), TIMP2 (gene 7077)
The experiment can be described thus: BSK_KF3CT_TIMP2: BioMAP Diversity Plus: KF3CT Assay for TIMP metallopeptidase inhibitor 2 (TIMP2) Biomarker Activity (AID 2283071). To be noted: primary human keratinocytes with fibroblasts; actives raise or lower the signal. The gist of the method: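 Cells: human keratinocytes co-cultured with foreskin fibroblasts. Treat with chemical, 24 h. Measure TIMP-2 by ELISA; fit curves bidirectionally vs DMSO baseline.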

Read-out in experiment [10]: Matrix Metallopeptidase 9 (MMP9), MMP9 (gene 4318)
Nature of the experiment: BSK_KF3CT_MMP9: BioMAP Diversity Plus: KF3CT Assay for Matrix Metallopeptidase 9 (MMP9) Biomarker Activity (AID 2283074).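 For AC50: MMP9 protein level quantified by ELISA in the co-culture.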 To be noted: primary human keratinocytes with fibroblasts; actives raise or lower the signal. The gist of the method: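 Human keratinocyte/foreskin fibroblast co-culture; compound added; 24 h; MMP-9 by ELISA; bidirectional fit vs DMSO baseline.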

Usually AC50 stands for the concentration at which the activity in the assay is half-maximal. As to `C=CCOc1c(Br)cc(Br)cc1Br`, the concentration at half-maximal activity (AC50) in experiment [1] is 20 µM (active); in [2] it was 30.3 µM (active); in [3], 33.1 µM (active); in [4] it was 20 µM (active); in [5] it was 30.7 µM (active); in [6] it was 38.9 µM (active). Also, the AC50 in [7] was 27.8 µM (active); in experiment [8], 20 µM (active); in experiment [9] it was 11.4 µM (active); in [10] it was 20 µM (active).
As for `CCO[Si](CCCN=C=O)(OCC)OCC`, the outcome in [1], in experiment [2], in experiment [3], in experiment [4], in [5] and in [6] was inactive. The outcome in experiment [7], in experiment [8], in experiment [9] and in experiment [10] was inactive.
With `CCCCCCCCCCCCCCCC[N+](C)(C)CC`, the AC50 in experiment [1] is 3.45 µM (active); in experiment [2], 4.94 µM (active); in experiment [3] it was 1.82 µM (active); in experiment [4] it was 1.53 µM (active); in [5], 4.6 µM (active); in [6] it was 2.96 µM (active). The AC50 in experiment [7] was 5.14 µM (active); in [8], 3.23 µM (active); in experiment [9], 2.15 µM (active); in experiment [10], 1.68 µM (active).
Consider `CCCCNc1ccc(NCCCC)c2c1C(=O)c1ccccc1C2=O`, for which the outcome in experiment [1], in [2], in experiment [3], in [4], in experiment [5] and in [6] was inactive. Further, the result in [7], in experiment [8], in experiment [9] and in experiment [10] was inactive.
In the case of `C=CCOCC(O)CCl` (stereo not drawn), the outcome in experiment [1], in experiment [2], in experiment [3], in experiment [4], in experiment [5] and in experiment [6] was inactive. The outcome in experiment [7], in experiment [8], in experiment [9] and in experiment [10] was inactive.
For the molecule `CCOC(=O)c1ccccc1C(=C1C=C(Br)C(=O)C(Br)=C1)c1cc(Br)c(O)c(Br)c1`, the AC50 was 3.85 µM (active) and 3.76 µM (active) in experiment [1]; 4.03 µM (active) and 4.34 µM (active) in [2]; 4.49 µM (active) and 3.7 µM (active) in experiment [3]; 3.56 µM (active) and 3.54 µM (active) in [4]; 5.2 µM (active) and 5.41 µM (active) in experiment [5]; 3.9 µM (active) and 3.58 µM (active) in experiment [6]. Further, the AC50 was 3.4 µM (active) in experiment [7]; 3.49 µM (active) and 3.47 µM (active) in experiment [8]; 3.46 µM (active) and 3.44 µM (active) in experiment [9]; 3.55 µM (active) and 3.24 µM (active) in experiment [10]. Besides, the result in experiment [7] was inactive.
Take `c1ccc2c(c1)ccc1ncccc12`: the result in experiment [1], in experiment [2], in experiment [3], in [4], in [5] and in experiment [6] was inactive. Moreover, the outcome in [7] and in experiment [9] was inactive. Moreover, the AC50 is 8.26 µM (active) in [8] and 20 µM (active) in [10].
As for `C=CC=CC=CCCCCC`, the result in [1], in experiment [2], in experiment [3], in [4], in [5] and in experiment [6] was inactive. Further, the result in experiment [7], in experiment [8], in experiment [9] and in [10] was inactive.
As for `C#CC1(O)CC[C@H]2[C@@H]3CCC4=CCCC[C@@H]4[C@H]3CC[C@@]21C` (stereo partly drawn), the half-maximal activity concentration (AC50) in experiment [1] is 35 µM (active); in [2], 37.5 µM (active); in [3], 37.5 µM (active); in experiment [4] it was 36.7 µM (active); in [5], 13.6 µM (active); in [6], 34 µM (active). Moreover, the half-maximal activity concentration (AC50) in experiment [7] was 30.6 µM (active); in experiment [8], 31.7 µM (active); in experiment [9], 20 µM (active); in experiment [10], 31.9 µM (active).
As for `c1ccc2c(c1)ccc1cc3c(ccc4ccccc43)cc12`, the outcome in [1], in experiment [2], in experiment [3], in [4], in experiment [5] and in experiment [6] was inactive. Moreover, the result in experiment [7], in experiment [8], in experiment [9] and in experiment [10] was inactive. In addition, the values for the concentration at half-maximal activity (AC50) in experiment [3] and in [9] were 0.0192 µM (active) and 3.59 µM (active), respectively.
Consider `CO[Si](OC)(OC)c1ccccc1`, for which the result in [1], in [2], in experiment [3], in experiment [4], in experiment [5] and in experiment [6] was inactive. Moreover, the outcome in experiment [7], in [8], in [9] and in experiment [10] was inactive.
Consider `S=C(NC1CCCCC1)NC1CCCCC1`, for which the result in [1], in experiment [2], in [3], in [4], in experiment [5] and in experiment [6] was inactive. Besides, the outcome in experiment [7], in experiment [8], in [9] and in experiment [10] was inactive.
As for `c1ccc(-c2ccccn2)nc1`, the outcome in [1], in experiment [2], in experiment [3], in experiment [4], in experiment [5] and in [6] was inactive. Moreover, the result in experiment [7], in experiment [8], in experiment [9] and in experiment [10] was inactive.
On to `O=C(Nc1ccccc1SSc1ccccc1NC(=O)c1ccccc1)c1ccccc1`, for which the result in [1], in experiment [2], in [3], in [4], in experiment [5] and in experiment [6] was inactive. In addition, the outcome in [7], in [8], in [9] and in [10] was inactive.
As for `O=C1CCCN1CCO`, the result in [1], in [2], in experiment [3], in [4], in [5] and in experiment [6] was inactive. The outcome in [7], in experiment [8], in experiment [9] and in experiment [10] was inactive.
Turning to `CCCCC(CC)COC(=O)c1ccccc1O` (stereo not drawn), the AC50 was 15 µM (active) in experiment [1], 17.8 µM (active) in [2], 14.6 µM (active) in [3] and 7.32 µM (active) in [4]. Moreover, the result in experiment [5], in experiment [6], in experiment [7], in experiment [8], in experiment [9] and in experiment [10] was inactive.
Regarding `COCc1c(C(C)C)nc(C(C)C)c(/C=C/[C@@H](O)C[C@@H](O)CC(=O)O)c1-c1ccc(F)cc1`, the outcome in experiment [1], in [2], in experiment [3], in experiment [4], in experiment [5] and in experiment [6] was inactive. In addition, the result in [7], in [8], in [9] and in [10] was inactive.
With `C=C[Si](OC(C)=O)(OC(C)=O)OC(C)=O`, the outcome in [1], in experiment [2], in [3], in experiment [4], in [5] and in [6] was inactive. The outcome in [7], in experiment [8], in [9] and in experiment [10] was inactive.
